Entries with a potency or affinity are not part of this list.

In one experiment the test system is Klebsiella pneumoniae. Conditions: Concentration 20 uM; ASSAY_TEST Inhibition of Bacterial Growth; detection method Absorption (OD600); MEDIA CAMHB; plate type 384well; NBS; CORNING #3640; time 18 hr.
Another experiment deals with Candida albicans. Conditions: 20 µM.
The next experiment deals with Cryptococcus neoformans. To be noted: Concentration 20 uM; ASSAY_TEST Inhibition of Fungal Growth; detection method Resazurin; Absorption (OD600-OD570); plate type 384well; NBS; CORNING #3640.

As usually defined, the Inhibition is the change of the read-out against control, counted positive when it falls. Consider `CC(=O)Oc1ccccc1C(=O)Nc1ncc([N+](=O)[O-])s1` [NITAZOXANIDE], for which the Inhibition in the experiment on Klebsiella pneumoniae was 13.55%; in the experiment with Candida albicans it was 26.7%; with Cryptococcus neoformans, 17.15%.

For `Cc1cccc(C(=O)Nc2ccnc(N(C)C3CCN(CC(C)C)CC3)c2)c1`, the values for the Inhibition with Klebsiella pneumoniae, in the experiment with Candida albicans and in the experiment with Cryptococcus neoformans were 8.58%, 4.57% and -6.76%, respectively.

On to `CO[C@@H]1CN(c2ccc(C#CC3(O)CN4CCC3CC4)c(Cc3ccccc3)n2)C[C@H]1O` (stereo not given in full), for which the Inhibition in the experiment on Klebsiella pneumoniae amounted to 0.81%; with Candida albicans it was 1.57%; with Cryptococcus neoformans, 0.17%.

Consider `Cc1nn(C)c(C)c1NS(=O)(=O)c1c(Cl)cc(-c2ccnc(N3CCNCC3)c2)cc1Cl`, for which the Inhibition was 16.22% with Klebsiella pneumoniae, 6.45% with Candida albicans and -5.82% with Cryptococcus neoformans.

Regarding `CO[C@@H](C(=O)N1Cc2[nH]nc(NC(=O)c3ccc(N4CCN(C)CC4)cc3)c2C1)c1ccccc1` [DANUSERTIB], the Inhibition in the experiment with Klebsiella pneumoniae is 10.18%; in the experiment with Candida albicans, 3.17%; in the experiment with Cryptococcus neoformans, -4%.

Consider `CC1(C)OB(O)c2ccc(C3=NOC(c4cc(Cl)c(F)c(Cl)c4)(C(F)(F)F)C3)cc21` (stereo not given), for which the Inhibition with Klebsiella pneumoniae is 23.09%; in the experiment with Candida albicans it was 3.03%; with Cryptococcus neoformans, -7.16%.

Turning to `Cc1cc(C2=NOC(c3cc(Cl)c(F)c(Cl)c3)(C(F)(F)F)C2)ccc1C(=O)NCc1ccc2c(c1)C(C)(C)OB2O` (stereo not given), the results for the Inhibition in the experiment with Klebsiella pneumoniae, with Candida albicans and with Cryptococcus neoformans were 14.68%, 4.25% and -8.68%, respectively.

Turning to `Nc1c2c(nc3sc4c(c13)CCCC4)CCCC2`, the Inhibition in the experiment on Klebsiella pneumoniae was 3.88%; with Candida albicans, 0.42%; in the experiment with Cryptococcus neoformans it was -9.94%.

Regarding `CNCCC(Oc1ccc(C(F)(F)F)cc1)c1ccccc1` (stereo not given) [FLUOXETINE], the Inhibition with Klebsiella pneumoniae worked out at 7.93%; with Candida albicans, 1.88%; in the experiment with Cryptococcus neoformans, 2.51%.

In the case of `Cc1nn(Cc2ccccc2)c(Cl)c1C(=O)NC1CCCCCC1`, the Inhibition with Klebsiella pneumoniae is 0.72%; in the experiment on Candida albicans, 5.99%; in the experiment with Cryptococcus neoformans it was -4.17%.

(Values after ChEMBL document CHEMBL4513149, “CO-ADD screening of MMV (CH) - MMV compounds” (2021).)
